This note sets out measurements from PubChem BioAssay AID1569 (National Center for Advancing Translational Sciences (NCATS), 2009).

Results filed as inconclusive are left out. Activity calls are given as the source filed them. The call rests on the fitted dose curve; in most records, active means well fitted inhibition curve with a large enough effect; inconclusive means small, poorly fitted or top-dose-only effect, or effect the other way, or another doubt; inactive means no such curve, though single readings can be large or run the other way.
Potency means the concentration at half of the fitted maximal effect.

The experiment can be described thus: Confirmation Concentration-Response Assay for lipid storage modulators. Further: nearly all actives have a fitted effect of over 80% in size.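 On activity change, negative = inhibition: -100% = full block of lipid deposition by 20 µM Triacsin C.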 The following applies: Drosophila S3 cells, lipid droplet BODIPY/CellTracker ratio, 18-24 h; series mostly up to 46.1 µM; activity change, negative = inhibition: at the top concentration. In short, it runs like this: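 Cells at 5,000/well received compound as a titration plus oleic acid (added as 400 uM solution) and were incubated 18–24 h at 24 °C. BODIPY 493/503 lipid signal and CellTracker Red cell count were read by 488-nm laser-scanning cytometry. Activity was normalised to 20 uM Triacsin C.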
Consider `CCOC(=O)c1c(C)[nH]c(C(=O)OCC(=O)NCCc2ccc(OCC)c(OCC)c2)c1C`, for which the Potency is 888 nM (active). On to `COc1ccc(OC)c(NC(=O)CSc2ncnc3c2cnn3-c2ccccc2Cl)c1`, for which the Potency was 1770 nM (active). As for `Cc1ccc(C(=O)NC2CCCc3c2cnn3-c2ccc(F)cc2F)cn1` (stereo not given), the Potency was 3970 nM (active). In the case of `CCOc1ccc(CCNC(=O)COC(=O)c2cccc(N(C)C)c2)cc1OCC`, the Potency was 396 nM (active). Regarding `COc1cccc2cc(-c3nnc(SCC(=O)Nc4nc(C)cs4)n3C)oc12`, the Potency was 1990 nM (active). For the compound `Cn1cc(CNCc2ccc(OC(F)(F)F)cc2)c(-c2ccc3c(c2)OCCO3)n1`, the Potency is 6280 nM (active). On to `CCOc1ccc(OCC)c(NC(=O)C2CCN(S(=O)(=O)c3c(C)noc3C)CC2)c1`, for which the Potency was 996 nM (active). For `Cc1ccccc1-n1ncc(C(C)NC(=O)c2ccco2)c1C` (stereo not given), the Potency was 396 nM (active). With `Cc1nn(C)c(C)c1CN(Cc1nc(CCC(C)C)no1)C(C)C`, the Potency was 12500 nM (active). Turning to `CCOc1ccc(CCNC(=O)COC(=O)c2ccc(S(C)(=O)=O)cc2)cc1OCC`, the “activity change, negative = inhibition” value is -7.33% (inactive).

As for `COc1ccc(CCNC(=O)c2noc(C(C)C)c2[N+](=O)[O-])cc1OC`, the “activity change, negative = inhibition” value was 14.7% (inactive). For `O=C(Nc1cccc(S(=O)(=O)N2CCCCC2)c1)c1ccccc1NS(=O)(=O)c1ccc(F)cc1`, the Potency is 28100 nM (active). For `CCOc1ccc(CCNC(=O)COC(=O)/C=C/c2ccccc2)cc1OCC`, the Potency is 3530 nM (active). `COc1ccc(CCNC(=O)COc2ccc(-c3ccccc3)cc2)cc1OC`: the “activity change, negative = inhibition” value is 10.7% (inactive).

`COCc1ccc(C(=O)NC(C)c2cnn(-c3ccccc3C)c2C)o1` (stereo not given): the Potency is 12500 nM (active). Take `C[C@@H]1NS(=O)(=O)[C@H]2C[C@@H]3C=C[C@]2(O3)[C@H]1OC(=O)c1ccccc1Br`: the “activity change, negative = inhibition” value is 12.1% (inactive). As for `CSCCC(NS(=O)(=O)c1ccc2c(c1)OCCO2)C(=O)N(C)Cc1ccc(C)cc1` (stereo not given), the “activity change, negative = inhibition” value is -2.98% (inactive).

`CCN(CC)S(=O)(=O)c1cccc(NC(=O)CNc2cccc(S(=O)(=O)N3CCCC3)c2)c1`: the Potency is 1990 nM (active). Still for that read-out and setting: the figure for `COc1ccc(CCn2ccc(O)c(Cc3c(F)cccc3Cl)c2=O)cc1OC` is 434 nM (active). For `Cc1ccc(-n2ncc3c2CCCC3NC(=O)c2cnccn2)cc1C` (stereo not given), the Potency is 141 nM (active).
